In the OligoGym collection:

Target: GRAMD1C
Test: pooled miR-30 sensor sort-seq; sequence = guide strand
Conditions: shRNA
Further: reference of the scale not given here.

| Sequence | sensor-assay potency score (higher = more potent) |
| --- | --- |
| TACATCTTCCTGTAAGTCGGTG | -0.625 |
| TAACTCTTGAAAAAATATCTGA | -0.51 |
| TTTTGATGAATTTCCATCGAAT | -0.801 |
| TAGTCCTCCAAAGAACTCCAGG | -0.901 |
| TATAAAGCAACTTACTTCGATA | -0.838 |
| ATAATCATCATCAACATGCAGA | 0.0723 |
| TTGATAGTCAGTACACTTGTAC | 0.115 |
| TAACAAATCTGATTCAAGCTGT | 0.354 |
| TTCATTTTTATTCAAGTCCAGT | -0.865 |
| TTATTTAGTAGATCAAACGTTT | -0.243 |
| TTGCTATAGAAACATAGCCAGT | -1.61 |
| TATTCTTCTGAATAGTTTCTGC | -0.573 |

Target: GRHL3
Test: as above
Conditions: shRNA

| Sequence | sensor-assay potency score (higher = more potent) |
| --- | --- |
| TTTTCTAGGTACGTCTTCCAGG | -0.466 |
| TTGCATTTCTTGTAGACTTTGT | -0.218 |
| TTTTGTGAGGAAAAGTCTGTGC | -0.211 |
| TTGATCTGGCAGACAGCACGGT | -0.0201 |
| TTGACTAAGATTCCTCGCTTGC | -0.416 |
| TAGGTCGTCTCATTGCCCCTGA | 0.415 |
| TTTAGCAGCCGCACAGACCTGA | -0.237 |
| TATTCTTCTTGAGCAAATCTGG | -0.748 |
| TCACAGAAGATCTTGATCTGGC | 0.419 |
| TTTGTGGCAGCTGTCAACGGGT | -0.745 |
| TTCTTCTTGAGCAAATCTGGGT | -0.605 |
